Laboratory results taken from PubChem BioAssay AID1159580 (chemical genetic matrix, 2015).
The campaign covered roughly 5,500 compounds. About 2,000 (36%) were called active. Not shown: some 18% with an inconclusive outcome. Rule as the data show it: active = normalized growth mostly below about 0.91 (no sharp cut-off); inconclusive = no clear call, values can overlap the other calls; inactive = mostly above about 0.92. The list shows a part of the results.

Assay: chemical genetic growth profiling, strain panel (AID 1159580);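 also: tested at 20 µM; growth read once vehicle control cultures reached saturation at 30 °C; 1 = growth at the plate median or of vehicle wells; lower values mean less growth of the strain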
Settings: growth OD

Measured: normalized growth

CN(Cc1cnc2nc(N)nc(N)c2n1)c1ccc(C(=O)NC(CCC(=O)O)C(=O)O)cc1 (stereo unspecified)
inactive: S. cerevisiae deletion strains, locus YKL160W, strain elf1, active compounds read low 0.94 | S. cerevisiae deletion strains, locus YKR001C, strain vps1, active compounds read low 0.953 | S. cerevisiae deletion strains, locus YKR026C, strain gcn3, active compounds read low 0.934 | S. cerevisiae deletion strains, locus YKR091W, strain srl3, active compounds read low 0.94 | S. cerevisiae deletion strains, locus YLL026W, active compounds read low 0.935 | S. cerevisiae deletion strains, locus YLL041C, strain sdh2, active compounds read low 0.955 | S. cerevisiae deletion strains, locus YLR027C, strain aat2, active compounds read low 0.94 | S. cerevisiae deletion strains, locus YLR039C, strain RIC1, active compounds read low 0.909 | S. cerevisiae deletion strains, locus YLR058C, strain SHM2, active compounds read low 0.99 | S. cerevisiae deletion strains, locus YLR102C, strain apc9, active compounds read low 0.993 | S. cerevisiae deletion strains, locus YLR258W, strain gsy2, active compounds read low 0.923 | S. cerevisiae deletion strains, locus YLR262C, strain YPT6 (second series), active compounds read low 0.952 | S. cerevisiae deletion strains, locus YLR262C, strain YPT6, active compounds read low 0.958 | S. cerevisiae deletion strains, locus YLR268W, strain sec22, active compounds read low 0.984 | S. cerevisiae deletion strains, locus YLR330W, strain CHS5, active compounds read low 0.973 | S. cerevisiae deletion strains, locus YLR342W, strain FKS1 (second series), active compounds read low 1.01 | S. cerevisiae deletion strains, locus YLR342W, strain FKS1, active compounds read low 0.928 | S. cerevisiae deletion strains, locus YLR357W, strain rsc2, active compounds read low 0.943 | S. cerevisiae deletion strains, locus YLR371W, strain rom2, active compounds read low 1.01 | S. cerevisiae deletion strains, locus YLR418C, strain cdc73, active compounds read low 0.96 | S. cerevisiae deletion strains, locus YML016C, strain PPZ1, active compounds read low 1.01 | S. cerevisiae deletion strains, locus YML032C, strain rad52, active compounds read low 0.986 | S. cerevisiae deletion strains, locus YML124C, strain tub3, active compounds read low 0.974 | S. cerevisiae deletion strains, locus YMR078C, strain ctf18, active compounds read low 0.986 | S. cerevisiae deletion strains, locus YMR125W, strain sto1, active compounds read low 0.95 | S. cerevisiae deletion strains, locus YMR129W, active compounds read low 0.948 | S. cerevisiae deletion strains, locus YMR205C, strain PFK2, active compounds read low 0.948 | S. cerevisiae deletion strains, locus YMR223W, strain ubp8, active compounds read low 0.953 | S. cerevisiae deletion strains, locus YMR263W, strain SAP30, active compounds read low 0.987 | S. cerevisiae deletion strains, locus YMR307W, strain GAS1, active compounds read low 1.02 | S. cerevisiae deletion strains, locus YNL067W, strain RPL9B, active compounds read low 0.963 | S. cerevisiae deletion strains, locus YNL071W, strain lat1, active compounds read low 0.961 | S. cerevisiae deletion strains, locus YNL153C, strain GIM3, active compounds read low 0.974 | S. cerevisiae deletion strains, locus YNL175C, strain NOP13, active compounds read low 0.975 | S. cerevisiae deletion strains, locus YNL197C, strain WHI3, active compounds read low 0.976 | S. cerevisiae deletion strains, locus YNL224C, strain SQS1, active compounds read low 0.977 | S. cerevisiae deletion strains, locus YNL233W, strain BNI4, active compounds read low 0.98 | S. cerevisiae deletion strains, locus YNL248C, strain rpa49, active compounds read low 0.925 | S. cerevisiae deletion strains, locus YNL307C, strain MCK1, active compounds read low 1.01 | S. cerevisiae deletion strains, locus YNL322C, strain KRE1, active compounds read low 0.971 | S. cerevisiae deletion strains, locus YNR049C, strain mso1, active compounds read low 0.921 | S. cerevisiae deletion strains, locus YNR052C, strain pop2, active compounds read low 0.951 | S. cerevisiae deletion strains, locus YOL012C, strain htz1 1.38 | S. cerevisiae deletion strains, locus YOL147C, strain pex11, active compounds read low 0.982 | S. cerevisiae deletion strains, locus YOR001W, strain rrp6, active compounds read low 0.929 | S. cerevisiae deletion strains, locus YOR061W, strain CKA2, active compounds read low 0.99 | S. cerevisiae deletion strains, locus YOR069W, strain VPS5, active compounds read low 0.987 | S. cerevisiae deletion strains, locus YOR070C, strain gyp1, active compounds read low 0.934 | S. cerevisiae deletion strains, locus YOR083W, strain WHI5 (second series), active compounds read low 0.984 | S. cerevisiae deletion strains, locus YOR083W, strain WHI5, active compounds read low 0.908 | S. cerevisiae deletion strains, locus YOR136W, strain idh2, active compounds read low 0.995 | S. cerevisiae deletion strains, locus YOR144C, strain elg1, active compounds read low 0.975 | S. cerevisiae deletion strains, locus YOR184W, strain ser1, active compounds read low 0.968 | S. cerevisiae deletion strains, locus YOR270C, strain vph1, active compounds read low 0.957 | S. cerevisiae deletion strains, locus YOR316C, strain cot1, active compounds read low 0.984 | S. cerevisiae deletion strains, locus YPL051W, strain arl3, active compounds read low 0.984 | S. cerevisiae deletion strains, locus YPL078C, strain atp4, active compounds read low 0.947 | S. cerevisiae deletion strains, locus YPL106C, strain sse1, active compounds read low 0.947 | S. cerevisiae deletion strains, locus YPL240C, strain hsp82, active compounds read low 0.957 | S. cerevisiae deletion strains, locus YPR119W, strain clb2, active compounds read low 0.989 | S. cerevisiae deletion strains, locus YPR163C, strain tif3, active compounds read low 0.985 | S. cerevisiae deletion strains, locus YPR167C, strain met16, active compounds read low 0.975 | S. cerevisiae deletion strains, strain wtn01, active compounds read low 0.97 | S. cerevisiae strains, strain wild type, active compounds read low 0.973
active: S. cerevisiae deletion strains, locus YJR066W, strain TOR1, active compounds read low 0.0866 | S. cerevisiae deletion strains, locus YKL009W, strain mrt4, active compounds read low 0.527 | S. cerevisiae deletion strains, locus YKL068W, active compounds read low 0.513 | S. cerevisiae deletion strains, locus YKL085W, strain MDH1 (second series), active compounds read low 0.311 | S. cerevisiae deletion strains, locus YKL085W, strain MDH1, active compounds read low 0.311 | S. cerevisiae deletion strains, locus YLL001W, strain dnm1, active compounds read low 0.873 | S. cerevisiae deletion strains, locus YLR113W, strain HOG1, active compounds read low 0.247 | S. cerevisiae deletion strains, locus YLR221C, strain rsa3, active compounds read low 0.816 | S. cerevisiae deletion strains, locus YLR320W, strain mms22, active compounds read low 0.789 | S. cerevisiae deletion strains, locus YLR370C, strain arc18, active compounds read low 0.877 | S. cerevisiae deletion strains, locus YLR384C, strain iki3, active compounds read low 0.88 | S. cerevisiae deletion strains, locus YML120C, strain ndi1, active compounds read low 0.813 | S. cerevisiae deletion strains, locus YMR058W, strain fet3, active compounds read low 0.893 | S. cerevisiae deletion strains, locus YMR231W, strain pep5, active compounds read low 0.923 | S. cerevisiae deletion strains, locus YNL183C, strain NPR1, active compounds read low 0.112 | S. cerevisiae deletion strains, locus YNL209W, strain ssb2, active compounds read low 0.913 | S. cerevisiae deletion strains, locus YNL250W, strain rad50, active compounds read low 0.195 | S. cerevisiae deletion strains, locus YNL271C, strain bni1, active compounds read low 0.291 | S. cerevisiae deletion strains, locus YNL298W, strain CLA4, active compounds read low 0.385 | S. cerevisiae deletion strains, locus YNL322C, strain KRE1 (second series), active compounds read low 0.512 | S. cerevisiae deletion strains, locus YOR080W, strain dia2, active compounds read low 0.902 | S. cerevisiae deletion strains, locus YOR106W, strain vam3, active compounds read low 0.801 | S. cerevisiae deletion strains, locus YOR231W, strain MKK1, active compounds read low 0.193 | S. cerevisiae deletion strains, locus YOR265W, strain rbl2, active compounds read low 0.911 | S. cerevisiae deletion strains, locus YOR290C, strain snf2, active compounds read low 0.845 | S. cerevisiae deletion strains, locus YPL256C, strain CLN2, active compounds read low 0.227 | S. cerevisiae deletion strains, locus YPR141C, strain kar3, active compounds read low 0.345
